Compound activity deposited in PubChem BioAssay by several laboratories.
In the library only some 2.5% were active in any assay of this set; here they are far more common.
GC-B act = GC-B (human) receptor activation. AID 1920062. HEK293-GC-B cells, CNP EC30, cGMP TR-FRET; 0% at EC30 CNP, 100% saturating CNP. P20594. actives 0.11% (n = 370,000). activation, % at 10 µM;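 active = activation at 10 µM reaching about 35% in either raw or pattern-adjusted values, limit read from the data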
Target sequence (P20594 whole entry, looked up): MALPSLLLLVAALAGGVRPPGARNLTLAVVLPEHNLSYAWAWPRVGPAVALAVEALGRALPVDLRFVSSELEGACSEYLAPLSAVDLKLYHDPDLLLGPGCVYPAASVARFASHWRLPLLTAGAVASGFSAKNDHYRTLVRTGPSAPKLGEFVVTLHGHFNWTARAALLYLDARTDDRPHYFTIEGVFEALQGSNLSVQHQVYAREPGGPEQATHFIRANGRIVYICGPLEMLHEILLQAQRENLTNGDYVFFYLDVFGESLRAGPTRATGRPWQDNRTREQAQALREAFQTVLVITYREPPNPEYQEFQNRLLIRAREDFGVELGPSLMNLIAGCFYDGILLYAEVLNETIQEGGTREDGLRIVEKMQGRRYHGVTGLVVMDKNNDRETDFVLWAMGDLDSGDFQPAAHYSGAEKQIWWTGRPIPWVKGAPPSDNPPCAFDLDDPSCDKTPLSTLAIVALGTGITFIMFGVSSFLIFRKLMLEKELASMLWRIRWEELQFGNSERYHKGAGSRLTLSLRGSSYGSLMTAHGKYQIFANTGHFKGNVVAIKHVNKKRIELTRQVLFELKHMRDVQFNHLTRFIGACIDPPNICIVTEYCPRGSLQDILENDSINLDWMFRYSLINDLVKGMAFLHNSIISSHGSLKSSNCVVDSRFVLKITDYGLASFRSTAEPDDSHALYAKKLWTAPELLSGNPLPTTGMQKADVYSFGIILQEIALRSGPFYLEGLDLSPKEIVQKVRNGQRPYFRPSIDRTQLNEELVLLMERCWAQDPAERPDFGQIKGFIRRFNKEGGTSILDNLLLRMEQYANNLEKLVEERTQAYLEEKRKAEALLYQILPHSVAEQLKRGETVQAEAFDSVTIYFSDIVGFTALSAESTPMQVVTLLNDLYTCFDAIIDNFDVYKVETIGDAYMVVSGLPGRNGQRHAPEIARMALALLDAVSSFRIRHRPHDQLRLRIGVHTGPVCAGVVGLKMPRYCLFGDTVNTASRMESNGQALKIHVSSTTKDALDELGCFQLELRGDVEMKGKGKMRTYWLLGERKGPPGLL
HSF1 activator = increases HSF-1 driven luciferase reporter signal | NIH3T3-HGL HSF-1 luciferase reporter, MG132, 8 h; 100% = twice DMSO control signal | activation, % at 9 µM | actives 1.7% (n = 300,000);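 active = mean replicate activation of at least 50% with a set share of replicates each reaching 50%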
Dyrk1A ADPGlo = inhibitors of rat Dyrk1A kinase | AID 504441 | ADP-Glo luminescence, NFATc1 peptide | inhibition, % at 12.5 µM | actives 0.43% (n = 310,000); in the data active = inhibition above about 50%
aDG glyco up = alpha-DG glycosylation activation; activation, % at 10 µM; actives 0.22% (n = 360,000); Pro5-aDG cells, alpha-DG glycosylation AlphaScreen (IIH6); 0% Pro5, 100% B10-LARGE cell signal;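 active = activation of at least 8% versus controls, or a plate z-score of at least 8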;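 note: Pro5 are CHO cells carrying HIG-tagged alpha-DG that lacks glycosylation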
GC-A act = GC-A (human) enzyme activation. P16066. HEK293 GC-A cells, cGMP TR-FRET, EC30 ANP; 0% at EC30 ANP, 100% saturating ANP. activation, % at 10 µM. actives 0.14% (n = 370,000); in the data active = activation above about 40%
HSF1 inhib = HSF1 inhibition | NIH3T3-HGL HSE-luciferase, MG132-induced, luminescence 8 h; hits give low values | activity change, negative = inhibition, % at 7.5 µM (by protocol) | actives 0.77% (n = 300,000) | AID 2098;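 active = more than half of replicate wells show activity change below -50%, luminescence cut by over half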;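 note: luciferase reports HSF-1 transcriptional activity via heat shock element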
Large screens that a line does not name were inactive.

CCOc1ccccc1NC(=O)c1nc(S(=O)(=O)Cc2ccccc2)ncc1Cl	HSF1 inhib -83
CS(=O)(=O)c1ccc2nc(NC(=O)Nc3ccc(Cl)c(Cl)c3)sc2c1	none
Cc1ccc(S(=O)(=O)NC(=NCc2ccccc2)c2ccc(F)cc2)cc1	HSF1 inhib -77
COC(=O)c1ccc2nc(-c3ccc(C)cc3)c(CC(C)(C)C)n2c1	none (no result: HSF1 activator, Dyrk1A ADPGlo, aDG glyco up, HSF1 inhib)
COCCN(C(=O)COC(=O)Cc1ccc(Cl)cc1)c1c(N)n(Cc2ccccc2)c(=O)[nH]c1=O	none (no result: HSF1 activator, Dyrk1A ADPGlo, HSF1 inhib)
CCOc1cc(/C=C2\SC(=O)N(c3ccc(O)cc3)C2=O)ccc1O	none
O=S1(=O)c2ccc(N3CC[C@@H](O)C3)cc2O[C@@H]2CCN1C2	none (no result: HSF1 activator, Dyrk1A ADPGlo, aDG glyco up, HSF1 inhib)
Cc1ccc(NC(=O)c2cc(-c3ccco3)on2)cc1C	HSF1 activator 55
Cc1cc(C(=O)CSc2ccc(F)cc2)cc(C)c1OC(=S)N(C)C	HSF1 inhib -62
Cc1ccccc1/C=C\c1nc2ccccc2c(=O)[nH]1	HSF1 activator 122
NCCCCCc1nnc(SCC(=O)c2ccc(Cl)cc2)o1	HSF1 activator 58
O=C1OC(NC(=O)c2ccccc2)C(n2cc(CO)nn2)=C1Cl (stereo unspecified)	HSF1 inhib -61.9
C=C(C)Cn1c(SCC(=O)O)nnc1-c1ccc(OC)cc1	HSF1 activator 59
CC(C)C(OC(=O)c1cccs1)C(=O)NCc1cccs1 (stereo unspecified)	none
Cc1cc2c(cc1C)NC(CC(=O)NCc1ccccc1)C(=O)N2 (stereo unspecified)	HSF1 activator 75.5
CCOc1ccc(OCC)c(NC(=O)CSc2nnc(-c3cccnc3)o2)c1	none (no result: HSF1 activator, HSF1 inhib)
COC(=O)[C@H](CCSC)NC(=O)Nc1cccc(C)c1C	HSF1 activator 96 (no result: Dyrk1A ADPGlo)
CCCOc1ccc(C(=O)OCC(=O)NCCc2ccc(OCC)c(OCC)c2)cc1OC	none
CNC(=O)c1cc2c(ccc3ccccc32)o1	HSF1 activator 58
O=C(Nc1cnn(Cc2ccc(F)cc2)c1)c1cc(-c2ccco2)on1	HSF1 inhib -54
O=C(CSc1n[nH]c(=O)n1-c1ccccc1)Nc1ccccc1	none (no result: Dyrk1A ADPGlo)
COc1ccc(C(C)NC(=O)CCc2ccccc2)cc1 (stereo unspecified)	none
COc1ccccc1CCNC(=O)C(=O)Nc1cc2c3c(c1)CC(=O)N3CCC2	none
CCCNC(=O)c1nnsc1S(=O)c1ccc(Cl)cc1 (stereo unspecified)	HSF1 inhib -96
O=C(c1ccco1)N1CCN(S(=O)(=O)c2ccc([N+](=O)[O-])cc2)CC1	none
COc1ccc(N=Cc2ccc(-c3ccccc3)o2)cc1	none
O=C(Oc1cccc([N+](=O)[O-])c1)c1cc(-c2ccccc2)nc2ccccc12	HSF1 activator 75
CC(C)(C)c1cc(C(=O)NNC(=O)Nc2ccccc2)n(Cc2ccccc2)n1	none
CCOC(=O)C1(CCOc2ccccc2)CCN(Cc2ccc(F)c(OC)c2)CC1	none
O=C(COC(=O)c1ccccc1OCc1ccc(F)cc1)NCC1CCCO1 (stereo unspecified)	none (no result: HSF1 activator, Dyrk1A ADPGlo, HSF1 inhib)
O=C(NCCN1CCOCC1)c1cc2ccccc2o1	HSF1 activator 61
Nc1ncc(-n2cncn2)c(-c2ccc(Cl)cc2)n1	none
O=c1cc(-c2ccccc2)c2ccc(O)cc2o1	HSF1 inhib -51
COc1ccc(OC2C(=O)N(Cc3ccc4c(c3)OCO4)C2c2sccc2C)cc1 (stereo unspecified)	HSF1 inhib -75
Cc1cc(C(=O)COC(=O)Cc2n[nH]c(=O)c3ccccc23)c(C)n1-c1ccc2c(c1)OCCO2	HSF1 inhib -57
CCCCCCC(=O)Nc1nc(C)c(-c2csc(Nc3ccc(Cl)cc3)n2)s1	Dyrk1A ADPGlo 56.7 (no result: GC-B act, GC-A act)
Cc1cccc(-[n+]2c(C)cc(C)c3c(=O)[nH]c(=O)[nH]c32)c1	HSF1 activator 63
CCOc1ccc(C(=O)N2CCN(c3ccccn3)CC2)cc1OCC	none (no result: Dyrk1A ADPGlo)
C/C(=N\NC(=O)CCc1ccc(S(=O)(=O)N2CCOCC2)cc1)c1ccc(Br)cc1	HSF1 activator 61
O=C(c1ccco1)N1CCN(Cc2cc(=O)c(OCc3cccc(Cl)c3)co2)CC1	none
Nc1ccc(N=Nc2ccccc2)c2cccnc12	HSF1 activator 82
COc1ccc(CN2C(=NC(=O)CCC3CCCC3)SC3CS(=O)(=O)CC32)cc1 (stereo unspecified)	HSF1 inhib -70.8
O=c1sc(/C=N/Nc2ccccc2)c(Cl)n1Cc1ccccc1	HSF1 activator 149
COc1cccc(N=Nc2ccc(O)c3ncccc23)c1	HSF1 activator 90
CCN(CCCNC(=O)CCc1nc(-c2ccc(C)cc2)no1)c1cccc(C)c1	HSF1 activator 59
COc1cc(SC)ccc1C(=O)Nc1nccs1	HSF1 activator 56.8
Oc1ccc(N=Nc2ccc(Br)cc2)c(O)c1	none
O=S(=O)(CC(CN1CCCCC1)N1CCCCC1)c1ccc2ccccc2c1 (stereo unspecified)	HSF1 activator 90
O=C(Cn1nc(-c2ccccc2)ccc1=O)N1CCOCC1	none
CC(C)Nc1nc(-c2cccnc2)nc(-c2ccccc2)c1C#N	none
CCOC(=O)Cc1cnc(NC(=O)NC(C(=O)OCC)(c2ccccc2)C(F)(F)F)s1 (stereo unspecified)	HSF1 activator 113
COc1ccc([C@H]2CC(=O)C=C(/C=C/c3ccc(C(F)(F)F)cc3)C2)cc1	none (no result: HSF1 activator, HSF1 inhib)
COc1ccc2nc(NC(=O)c3ccc([N+](=O)[O-])o3)sc2c1	HSF1 activator 131.8
O=C(NN=C1CCCC1)c1cccs1	none
Cc1ccccc1N=C1SC(CC(=O)Nc2ccc3ccccc3c2)C(=O)N1Cc1ccccn1 (stereo unspecified)	HSF1 activator 57
CCCCN(Cc1cc2cc(OC)ccc2[nH]c1=O)C(=O)c1ccco1	HSF1 activator 77
C#CCn1cc(/C=N/Nc2nc3ccccc3[nH]2)c2ccccc21	HSF1 activator 370
CCCCc1nc2ccccc2n1CC(=O)NN	none
Cc1ccc2nc(NC(=O)CSCC(=O)OCC(=O)c3ccc(Br)cc3)sc2c1	HSF1 inhib -66
CCC(C)NC(=S)Nc1ccc(F)cc1 (stereo unspecified)	none
CCNC(=O)N1CCN(c2ccc(N3CCN(C(=O)NCC)[C@@H](C)C3)c(C)c2)[C@H](C)C1	none (no result: HSF1 activator, Dyrk1A ADPGlo, aDG glyco up, HSF1 inhib)
Cc1ccc(C(=O)Nc2cccc(-c3cnc4ccccc4n3)c2)cc1	HSF1 inhib -61
CCOC(=O)C1CCCN(CC(=O)Nc2c(C(=O)OC)[nH]c3ccc(Br)cc23)C1 (stereo unspecified)	none
CCOc1ccccc1NC(=O)c1cccc2ccccc12	none (no result: Dyrk1A ADPGlo)
CC(C)C(=O)N1CCC(n2nccc2NC(=O)CCOc2ccccc2)CC1	HSF1 activator 54
